Screening results (PubChem BioAssay)
LASV entry inh: qHTS for Inhibitors of binding or entry into cells for Lassa Virus. Lassa virus pseudotype entry inhibition, cell reporter. Potency, µM (top dose mostly 37.9 µM), inactives show at the top dose activity change, negative = inhibition, hits mostly inhibitors. 1.2% of 300,000 active. AID 540256, 2011; calls by dose curve; tested in HEK293 cells; note: potency is the fitted concentration of half-maximal effect; nearly all actives have a fitted effect of over 50% in size
MARV entry inh: qHTS for inhibitors of binding or entry into cells for Marburg Virus; Marburg virus pseudotyped entry inhibition, cell reporter; Potency, µM (highest dose often 37.8 µM), for inactives: at the top dose activity change, negative = inhibition, actives largely listed as inhibitors; 1.8% of 300,000 active; calls by dose curve; tested in HEK293 cells; note: potency is the fitted concentration of half-maximal effect
HCMV inh: qHTS Assay for inhibitors of the human cytomegalovirus (HCMV); HFF cells, HCMV-luciferase reporter, 72 h; stronger effect = lower value; activity change, negative = inhibition, % at 57.5 µM; 4.5% of 410,000 active; AID 1259415, 2018; in the data active = activity change below about -60%; inconclusive = no clear call, values can overlap the other calls; inactive = above about -39%
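Cell-based, HFFs, 1000 cells/well, 16 h 37C; cpds in DMSO + HCMV-luc, MOI 1 PFU/cell; 72 h 37C; OneGlo luminescence after 5 min RT; norm. to buffer vs Salinomycin 10uM.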
FMDV antiviral: High Throughput Screening for Foot and Mouth Disease Virus Antivirals | FMDV antiviral cell-based qHTS | Potency, µM (highest dose often 57.9 µM), without a hit: at the highest dose activity change, negative = inhibition, actives largely listed as inhibitors | 1.2% of 410,000 active; calls by dose curve; tested in HEK293T cells; note: read-out not given here; potency is the fitted concentration of half-maximal effect; nearly all actives have a fitted effect of over 45% in size
HCV inhibitor: qHTS Assay for Inhibitors of Hepatitis C Virus (HCV). 3.4% of 340,000 active. Potency, µM (series often up to 41.8 µM), for the others: at the highest dose activity change, negative = inhibition, usual class: inhibitors. Huh7.5.1 HCVcc-Cre infection, luciferase reporter, 44 h; note: potency is the fitted concentration of half-maximal effect
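HCVcc-Cre virus at an moi near 0.5 was added right after compound to cells cultured 4 h from seeding (1,000 cells/well). Luciferase activity was determined 44 h later, 15 min after substrate addition at RT.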
FBPA Giardia inh: qHTS Assay for Inhibitors of Fructose-1,6-bisphosphate Aldolase from Giardia Lamblia. purified Giardia FBPA. 0.71% of 290,000 active. A8B2U2. Potency, µM (series often up to 59.6 µM), without a hit: at the highest dose activity, negative = inhibition, actives largely listed as inhibitors. AID 2451, 2010; note: potency is the fitted concentration of half-maximal effect; nearly all actives have a fitted effect of over 55% in size
Target sequence (A8B2U2 whole entry, looked up): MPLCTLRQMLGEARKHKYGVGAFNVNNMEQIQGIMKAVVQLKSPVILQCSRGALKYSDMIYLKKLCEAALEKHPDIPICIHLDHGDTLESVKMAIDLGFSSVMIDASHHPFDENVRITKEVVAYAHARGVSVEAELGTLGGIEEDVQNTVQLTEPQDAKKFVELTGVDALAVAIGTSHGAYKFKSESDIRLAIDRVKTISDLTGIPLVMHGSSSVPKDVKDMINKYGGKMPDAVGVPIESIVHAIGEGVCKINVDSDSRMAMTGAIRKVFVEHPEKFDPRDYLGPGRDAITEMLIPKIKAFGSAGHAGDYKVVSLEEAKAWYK
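40 nM FBPA preincubated 10 min at RT with compound (up to 57.5 uM final), then substrate plus GAPDH/TPI/NAD/arsenate coupling and diaphorase/resazurin added. Fluorescence read after 20 min at RT, 525/598 nm.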
Active calls of the source: *; ? = inconclusive; . = no result shown; [ ] = another dose, or the depositor's remark. This is a sample that favours compounds with a hit; in the whole collection about 8.3% have one here. Unless noted, calls come from the whole dose curve; as a rule, active = well fitted curve in the direction sought with a large enough effect; inconclusive = small, poorly fitted or top-dose-only effect, or another doubt; inactive = no such curve, though single readings can be large; an effect the other way counts as inactive or inconclusive. % is set by controls: 0 for no effect and ±100 for the full control effect.

SMILES	LASV entry inh	MARV entry inh	HCMV inh	FMDV antiviral	HCV inhibitor	FBPA Giardia inh
CCCOc1ccccc1C(=O)N1CCC(c2nc3ccccc3s2)CC1	-27%[46.1 µM]	-22%[46.1 µM]	-36	0%	.	.
CCOc1ccccc1CNC(=O)CCn1ccc2cc(S(=O)(=O)N3CCC(C)CC3)ccc21	0%[46.1 µM]	.	-20	-2%	.	.
OCC1(CCCc2ccccc2)CCN(Cc2cnc(N3CCOCC3)s2)CC1	11µM*	?	-11	?	?	0%
COc1cccc(N2CCN(c3ncnc4c3cnn4-c3ccc(C)cc3C)CC2)c1	.	-4%	-97*	4µM*	3.5µM*	-8%
CS(=O)(=O)Nc1cccc(-c2cncnc2Nc2ccc(F)cc2)c1	.	.	.	-17%	.	-8%
COc1ccc(OC)c(N/C=C/C(=C(C#N)C#N)N(C)C)c1	-6%[46.1 µM]	?	-68*	12%	?	-4%
Cc1ccc(-n2nnnc2-c2cnn(-c3cccc(F)c3)c2C(F)(F)F)cc1	?	?	-75*	?	?	8%
COc1cc(C(=O)N/N=C/c2sccc2C)cc(OC)c1OC	?	?	-87*	12%	?	1%
COc1ccc(CCN(C)CCCC(C#N)(c2cc(OC)c(OC)c(OC)c2)C(C)C)cc1OC (centres undefined)	?	8.9µM*	-32	0%	?	-5%
Cc1cccc(C(=O)OC(C)C(=O)Nc2ccc(S(=O)(=O)N3CCCC3)cc2)c1O (centres undefined)	?	-40%	-14	-20%	?	.
CSc1ccc(CN2CCC(n3nccc3NC(=O)CCCc3ccccc3)CC2)cc1	?	?	-68*	-15%	?	.
CC(=O)NC(NC(=S)Nc1ccc(N=Nc2ccccc2)cc1)C(Cl)(Cl)Cl (centres undefined)	?	?	-26	?	7.1µM*	-6%
O=C(N/N=C/c1c(O)n(-c2ccccc2Cl)c(=O)c2ccccc12)C1COc2ccccc2O1 (centres undefined)	?	?	.	3%	-4%	?
CNc1ccc(Cl)nn1	?	20%[46.1 µM]	13	-15%	4%	-2%
CCOC(=O)Cc1csc(NC(=O)C(CC(C)C)NC(=O)C2CCCCC2)n1 (centres undefined)	.	.	-36	-19%	14µM*	-1%
C=C[C@@H]1c2c(F)cccc2N(S(=O)(=O)c2ccc(C)cc2)[C@H](c2ccc(OC(C)=O)cc2)C1(C#N)C#N	.	.	-32	-20%	22µM*	.
CC1CC(C)CN(C(=O)c2ccc3c(c2NCCO)C(=O)c2ccccc2C3=O)C1 (centres undefined)	?	10µM*	-13	-21%	?	-8%
COc1cccc(NC(=O)Nc2cccn(Cc3ccc(C)cc3)c2=O)c1	?	?	?	?	11µM*	-25%
S=C(Nc1cc(Cl)cc(Cl)c1)NC1CCN(Cc2ccccc2)CC1	.	.	-100*	-17%	10µM*	12%
Cc1ccc(NC(=O)C(C)Sc2nc(-c3ccccc3)c(C#N)c(=O)[nH]2)c(C)c1 (centres undefined)	0%[46.1 µM]	0%[46.1 µM]	16	-6%	.	.
COc1ccc(NC(=S)NC(NC(=O)/C=C/c2ccccc2)C(Cl)(Cl)Cl)cc1 (centres undefined)	-26%	-15%	46	?	-17%	2%
c1ccc(Oc2nc(Oc3ccccc3)nc(N3CCOCC3)n2)cc1	-23%	?	-3	?	-9%	5%
CCc1nc(N2CCCC2)c(C#N)c2c1CCCC2	18%	12%	-80*	-9%	0%	-1%
CSc1ccc(/C=N/NC(=O)c2ccc(-n3cnnn3)cc2)cc1	.	.	-19	5%	-30%	.
COC(=O)[C@@H]1[C@@H](CO)[C@@H]2Cn3c(ccc(Br)c3=O)[C@@H]2N1C(=O)CN(C)C	.	.	-2	.	.	.
SMILES	LASV entry inh	MARV entry inh	HCMV inh	FMDV antiviral	HCV inhibitor	FBPA Giardia inh
O=C(CCS(=O)(=O)c1nc(-c2ccc3c(c2)OCO3)cc(C(F)(F)F)n1)Nc1ccc(F)cc1F	12%[46.1 µM]	?	40	?	.	.
O=S(=O)(c1ccc(OC(F)(F)F)cc1)N1CCC(O)(c2cccc(C(F)(F)F)c2)CC1	.	.	4	-27%	8.9µM*	-5%
COc1cc(OC)cc(C(=O)NCCc2csc(-c3cccc(C)c3)n2)c1	-13%[46.1 µM]	.	?	0%	.	.
COc1ccc(Cl)cc1C(=O)Nc1ccc(S(N)(=O)=O)cc1	-9%	9%[46.1 µM]	?	-13%	?	-7%
COC(=O)Cc1c(C)c2cc3c(c(C)c2oc1=O)OCN(CCc1ccc(F)cc1)C3	6%[46.1 µM]	?	-21	8%	.	.
CCCCCn1c(=O)c(C(=O)NCc2ccncc2)c(O)c2ccccc21	?	?	-88*	-14%	?	-4%
O=C1CC(c2ccccc2)CC(O)=C1C=Nc1ccccc1 (centres undefined)	?	20%[46.1 µM]	0	23%	23%	-2%
COc1ccc(Nc2nc(-c3cccs3)nc3ccccc23)cc1	-22%	?	-102*	?	4.5µM*	-7%
COC(=O)C1=C(c2ccccc2OCc2ccccc2)C[C@@H]2CC[C@H]1N2C(=O)NCc1ccc(C(F)(F)F)cc1	.	2%	-3	-18%	10µM*	.
C[C@@H](C[C@H](N)C(=O)O)C(=O)O	.	.	.	11%	.	.
CCn1ncc(C2=NOC(C(=O)NCc3ccc(OC)cc3)C2)c1C (centres undefined)	-25%	?	-18	-18%	-4%	2%[12.9 µM]
COc1cc(Nc2nc3ccccc3nc2NS(=O)(=O)c2ccc([N+](=O)[O-])cc2)cc(OC)c1OC	?	19%[46.1 µM]	-74*	-33%	22µM*	0%
Cc1ccccc1C(=O)N1CCN(c2ccc(NC(=O)c3cccc(OC(C)C)c3)cc2)CC1	-2%	11%	-3	16µM*	?	.
OCCC1CN(Cc2cnc(-c3ccc(Cl)cc3)nc2)CCN1C1CCCCC1 (centres undefined)	.	.	?	-13%	13µM*	2%
O=C(NCC1Cc2cc(F)cc(-c3cnccn3)c2O1)c1cccc(-c2ccccc2F)c1 (centres undefined)	.	.	.	0%	.	.
CCc1nc(Nc2ccc(OC)c(OC)c2)c2nnn(Cc3ccccc3Cl)c2n1	?	?	?	25µM*	?	0%
CCc1ccc2c(O)c3c(cc2c1C(=O)OC)C(=O)c1c(O)ccc(O)c1C3=O	.	.	.	-20%	.	?
COc1ccc(-c2csc(NC(C)=O)n2)cc1OC	-8%	?	37	29%	?	0%
CCOC(=O)C1=C(C)NC(C)=C(C(=O)OCC)C1C(=O)OCC(=O)NCc1ccc(F)cc1	.	.	-16	-24%	3.5µM*	.
COC(=O)C1=C(C)N(CC(C)C)C(=O)/C1=C\c1cccs1	-1%	-5%	-32	0%	16µM*	1%
CN(C)S(=O)(=O)c1cccc(NC(=O)c2cccc(S(=O)(=O)N3CCCCCC3)c2)c1	?	?	-61*	?	7.9µM*	.
